Measured values: PubChem BioAssay
The source made the active and inactive calls.

Legend:
[1] = small molecules captured by biotinylated probe aFSTL3 – biochemical, small-molecule microarray, fluorescence 635/667, stem cell growth factor project, primary screen (AID 1064); conditions: higher = more signal;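 further: measures binding of the biotinylated anti-FSTL3 antibody to printed compounds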
[2] = binders from COS7 lysate, DM2A8 probe, primary screen, torsin A project, cell lysate, small-molecule microarray, fluorescence 635/667 (AID 1065); conditions: higher = more signal, COS7 lysate expressing mutant human TOR1A
[3] = small molecules captured by biotinylated probe aFGF2 – biochemical, small-molecule microarray, fluorescence 635/667, stem cell growth factor project, primary screen (AID 1067); conditions: higher = more signal;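 further: measures binding of biotinylated aFGF2 protein to printed compounds on slides; z-score merges feature fluorescence and signal-to-noise across triplicate slides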
[4] = small molecules captured by biotinylated probe aFGF10 – biochemical, small-molecule microarray, fluorescence 635/667, stem cell growth factor project, primary screen (AID 1071); conditions: higher = more signal;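 further: score merges 667 nm spot intensity and signal to noise from triplicate slides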
[5] = molecular target: Neurogenic locus notch homolog protein 2 (Homo sapiens) (UniProt Q04721); assay: small molecules binding Notch2 protein – biochemical, small-molecule microarray, 635 nm fluorescence, stem cell growth factors, primary screen (AID 1073); conditions: higher = more signal
Chain of Neurogenic locus notch homolog protein 2 (Homo sapiens) (Q04721 whole entry, looked up, canonical isoform): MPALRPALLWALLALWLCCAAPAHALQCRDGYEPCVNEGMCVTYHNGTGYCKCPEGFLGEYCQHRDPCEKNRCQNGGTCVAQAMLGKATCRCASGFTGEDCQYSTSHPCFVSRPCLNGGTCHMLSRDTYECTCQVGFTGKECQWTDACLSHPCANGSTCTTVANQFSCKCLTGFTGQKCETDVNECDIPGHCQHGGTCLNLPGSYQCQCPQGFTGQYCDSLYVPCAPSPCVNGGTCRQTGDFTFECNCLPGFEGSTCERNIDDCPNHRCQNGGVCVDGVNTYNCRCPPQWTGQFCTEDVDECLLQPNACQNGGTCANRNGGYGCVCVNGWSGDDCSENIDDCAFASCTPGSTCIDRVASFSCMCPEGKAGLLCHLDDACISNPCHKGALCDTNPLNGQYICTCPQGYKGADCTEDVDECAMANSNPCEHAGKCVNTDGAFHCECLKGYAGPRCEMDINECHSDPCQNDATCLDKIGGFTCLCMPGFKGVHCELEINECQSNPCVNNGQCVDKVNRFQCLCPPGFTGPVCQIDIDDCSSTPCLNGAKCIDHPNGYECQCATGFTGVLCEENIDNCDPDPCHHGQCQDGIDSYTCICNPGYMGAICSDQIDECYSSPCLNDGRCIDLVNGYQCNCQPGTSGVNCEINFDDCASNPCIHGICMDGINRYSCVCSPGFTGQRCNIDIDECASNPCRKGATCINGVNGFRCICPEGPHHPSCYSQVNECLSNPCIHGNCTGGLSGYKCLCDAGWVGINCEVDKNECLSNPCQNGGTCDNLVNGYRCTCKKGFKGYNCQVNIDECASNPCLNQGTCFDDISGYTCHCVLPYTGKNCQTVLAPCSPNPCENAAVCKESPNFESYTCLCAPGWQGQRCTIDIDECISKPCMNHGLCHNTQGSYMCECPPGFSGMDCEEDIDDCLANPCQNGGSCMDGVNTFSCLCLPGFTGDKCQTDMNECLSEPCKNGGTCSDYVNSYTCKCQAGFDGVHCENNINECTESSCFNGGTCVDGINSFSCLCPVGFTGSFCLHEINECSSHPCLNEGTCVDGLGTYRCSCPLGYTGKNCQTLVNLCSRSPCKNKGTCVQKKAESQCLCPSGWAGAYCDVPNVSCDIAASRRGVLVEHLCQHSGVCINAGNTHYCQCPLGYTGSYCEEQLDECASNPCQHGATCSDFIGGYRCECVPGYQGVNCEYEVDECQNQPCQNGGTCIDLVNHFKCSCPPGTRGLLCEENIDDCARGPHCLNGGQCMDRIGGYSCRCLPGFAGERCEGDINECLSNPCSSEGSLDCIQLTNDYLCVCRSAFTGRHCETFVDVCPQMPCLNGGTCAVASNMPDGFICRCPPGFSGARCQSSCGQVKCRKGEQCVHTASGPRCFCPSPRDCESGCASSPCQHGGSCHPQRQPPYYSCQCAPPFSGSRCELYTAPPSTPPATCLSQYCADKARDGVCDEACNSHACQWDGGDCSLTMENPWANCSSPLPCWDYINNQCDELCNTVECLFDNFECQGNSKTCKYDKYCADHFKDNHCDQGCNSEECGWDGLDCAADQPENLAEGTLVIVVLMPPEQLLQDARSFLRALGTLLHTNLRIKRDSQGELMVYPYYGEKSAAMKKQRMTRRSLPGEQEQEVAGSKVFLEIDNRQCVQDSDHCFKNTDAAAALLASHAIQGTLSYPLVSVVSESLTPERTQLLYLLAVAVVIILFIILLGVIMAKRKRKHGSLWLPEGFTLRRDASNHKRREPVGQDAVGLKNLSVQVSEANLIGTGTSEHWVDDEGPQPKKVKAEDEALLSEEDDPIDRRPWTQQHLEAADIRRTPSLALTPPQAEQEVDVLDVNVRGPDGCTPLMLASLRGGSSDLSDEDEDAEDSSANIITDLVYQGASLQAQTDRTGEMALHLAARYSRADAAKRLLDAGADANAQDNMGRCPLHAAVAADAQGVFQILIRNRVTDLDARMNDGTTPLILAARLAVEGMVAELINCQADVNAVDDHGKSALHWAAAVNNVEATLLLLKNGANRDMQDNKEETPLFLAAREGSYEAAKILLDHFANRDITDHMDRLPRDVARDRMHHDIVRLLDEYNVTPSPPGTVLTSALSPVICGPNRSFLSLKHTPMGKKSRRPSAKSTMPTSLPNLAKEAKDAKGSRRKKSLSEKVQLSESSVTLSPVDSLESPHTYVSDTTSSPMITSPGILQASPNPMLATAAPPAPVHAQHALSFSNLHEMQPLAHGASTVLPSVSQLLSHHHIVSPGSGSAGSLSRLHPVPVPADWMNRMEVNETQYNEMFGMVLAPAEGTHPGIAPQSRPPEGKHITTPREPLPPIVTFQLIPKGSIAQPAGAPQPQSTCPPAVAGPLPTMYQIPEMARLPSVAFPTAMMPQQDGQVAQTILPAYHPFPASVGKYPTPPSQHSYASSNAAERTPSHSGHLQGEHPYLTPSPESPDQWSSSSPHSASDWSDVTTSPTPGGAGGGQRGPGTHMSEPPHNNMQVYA

[6] = molecular target: Pro-neuregulin-1, membrane-bound isoform (Homo sapiens) (UniProt Q02297); assay: small molecules binding neuregulin-1 protein – biochemical, small-molecule microarray, fluorescence 635/667, psychiatric disease protein project, primary screen (AID 1075); conditions: NRG1 binding, 635 nm fluorescence, higher = more signal;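 further: score combines 667 nm spot fluorescence with signal to noise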
Chain of Pro-neuregulin-1, membrane-bound isoform (Homo sapiens) (Q02297 whole entry, looked up, the tested form may be a part, canonical isoform): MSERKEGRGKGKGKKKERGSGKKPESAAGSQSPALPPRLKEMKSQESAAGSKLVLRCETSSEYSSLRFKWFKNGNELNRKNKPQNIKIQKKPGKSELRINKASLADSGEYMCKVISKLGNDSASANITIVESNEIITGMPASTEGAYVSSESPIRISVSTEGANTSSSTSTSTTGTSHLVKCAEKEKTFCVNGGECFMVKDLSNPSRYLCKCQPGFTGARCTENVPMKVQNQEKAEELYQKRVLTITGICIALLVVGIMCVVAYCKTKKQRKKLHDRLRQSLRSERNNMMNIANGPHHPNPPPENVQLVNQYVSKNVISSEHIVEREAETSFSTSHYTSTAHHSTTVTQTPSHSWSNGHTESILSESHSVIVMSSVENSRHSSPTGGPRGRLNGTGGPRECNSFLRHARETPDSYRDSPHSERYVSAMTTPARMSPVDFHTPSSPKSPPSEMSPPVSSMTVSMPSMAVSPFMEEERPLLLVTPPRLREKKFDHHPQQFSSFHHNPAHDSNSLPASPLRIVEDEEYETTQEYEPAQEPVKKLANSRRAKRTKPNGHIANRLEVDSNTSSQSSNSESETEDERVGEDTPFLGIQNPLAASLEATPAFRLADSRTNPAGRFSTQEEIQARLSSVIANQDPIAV

[7] = system: Neuregulin-1 EGF-like domain; assay: small molecules binding NRG1 EGF domain – biochemical, small-molecule microarray, 635 nm fluorescence, primary screen (AID 1081); conditions: higher = more signal;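 further: binding of the protein to compounds printed on small-molecule microarray slides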
[8] = FRG1 expression reporter modulators in myotubes – cell-based, C2C12 myotubes, firefly/Renilla luciferase, luminescence, FRG1 inhibition for FSHD, primary screen (AID 1084); conditions: FRG1 promoter luciferase, higher = more signal, called active from +8 up or from −8 down
[9] = small molecules captured by biotinylated probe aFST – biochemical, small-molecule microarray, fluorescence 635/667, stem cell growth factor project, primary screen (AID 1086); conditions: higher = more signal;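 further: score merges 667 nm fluorescence with signal-to-noise of each printed compound spot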
[10] = binders of probe aHhip on microarray, primary screen, stem cell growth factor project, biochemical, small-molecule microarray, fluorescence 635/667 (AID 1087); conditions: higher = more signal;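 further: score merges spot fluorescence at 667nm with spot signal to noise ratio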
[11] = system: PRMT1 (protein arginine N-methyltransferase 1); assay: small molecules binding arginine methyltransferase PRMT1 – biochemical, small-molecule microarray, 635 nm fluorescence, primary screen (AID 1088); conditions: higher = more signal;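 further: binding of Prmt1 protein to compounds spotted on small-molecule microarray slides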
[12] = growth effects on S. cerevisiae YJM789 – YJM789 clinical isolate, OD600, 24 h, basal, primary screen (AID 1089); conditions: higher = more signal, called active from +8 up or from −8 down;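 further: growth of clinical yeast isolate S. cerevisiae YJM 789 seeded 1000 cells per well; test concentration not given here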
[13] = S. pombe growth modifiers, basal conditions – strain 972, OD600, 24 h, no modulator, primary screen (AID 1090);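 further: basal condition with compound alone and no growth modifier present; test concentration not given here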; conditions: S. pombe 972 growth, higher = more signal, called active from +8 up or from −8 down
[14] = budding yeast growth modifiers under rapamycin – strain BY4716, OD600, 96 h, primary screen (AID 1091); further: test concentration not given here; conditions: S. cerevisiae BY4716 + rapamycin, higher = more signal, called active from +8 up or from −8 down
[15] = molecular target: Torsin-1A-interacting protein 2 (Homo sapiens) (UniProt Q8NFQ8); assay: small molecules binding lysate-expressed LULL1 – cell lysate, human LULL1 lysate, 635/667 nm fluorescence, primary screen (AID 1092); conditions: small-molecule microarray, hLULL1 lysate binding, 635 nm fluorescence; higher = more signal;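 further: probe is lysate of COS7 cells overexpressing human LULL1; score merges per-feature 667 nm fluorescence with signal-to-noise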
Chain of Torsin-1A-interacting protein 2 (Homo sapiens) (Q8NFQ8 whole entry, looked up): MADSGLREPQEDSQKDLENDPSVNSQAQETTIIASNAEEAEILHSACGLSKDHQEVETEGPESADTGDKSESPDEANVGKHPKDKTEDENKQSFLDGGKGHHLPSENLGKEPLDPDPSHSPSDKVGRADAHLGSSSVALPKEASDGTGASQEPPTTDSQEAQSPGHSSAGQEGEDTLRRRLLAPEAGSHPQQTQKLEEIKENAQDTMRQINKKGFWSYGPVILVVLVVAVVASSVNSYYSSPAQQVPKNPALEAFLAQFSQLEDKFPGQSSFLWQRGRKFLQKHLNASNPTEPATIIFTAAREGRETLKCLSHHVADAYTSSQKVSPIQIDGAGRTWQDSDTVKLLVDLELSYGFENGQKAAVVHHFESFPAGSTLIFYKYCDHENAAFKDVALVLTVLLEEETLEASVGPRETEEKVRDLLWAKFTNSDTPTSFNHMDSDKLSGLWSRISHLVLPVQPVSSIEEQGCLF

[16] = optical density change of DRC41 E. coli – strain DRC41, OD650, 24 h, E. coli filamentation project, primary screen (AID 1093);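 further: MC1000 strain lacking acrAB efflux and sulA so SOS filamentation is blocked; test concentration not given here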; conditions: E. coli DRC41 growth, higher = more signal, called active from +8 up or from −8 down
[17] = probe aLefty2 binding to arrayed compounds – biochemical, biotinylated probe, 635/667 nm fluorescence, primary screen (AID 1094); conditions: small-molecule microarray, higher = more signal;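 further: score merges spot fluorescence near 667 nm with spot signal-to-noise ratio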
[18] = system: Noggin (protein binding on small-molecule microarray); assay: small molecules binding Noggin protein – biochemical, 635/667 nm fluorescence, primary screen (AID 1095); conditions: 635 nm fluorescence, higher = more signal;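 further: score merges 667 nm feature fluorescence with signal to noise over triplicate slides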
[19] = molecular target: Neurogenic locus notch homolog protein 3 (Homo sapiens) (UniProt Q9UM47); assay: small molecules binding NOTCH3 protein – biochemical, 635/667 nm fluorescence, primary screen (AID 1096); conditions: small-molecule microarray, 635 nm fluorescence, higher = more signal
[20] = probe aEGFR binding to arrayed compounds – biochemical, biotinylated probe, 635/667 nm fluorescence, primary screen (AID 1097); conditions: small-molecule microarray, higher = more signal;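 further: probe is a biotinylated anti-EGFR antibody binding compounds printed on slides; score combines fluorescence near 667 nm and signal to noise of each spot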

SMILES	composite z-score [1]	composite z-score [2]	composite z-score [3]	composite z-score [4]	composite z-score [5]	composite z-score [6]	composite z-score [7]	z-score [8]	composite z-score [9]	composite z-score [10]	composite z-score [11]	z-score [12]	z-score [13]	z-score [14]	composite z-score [15]	z-score [16]	composite z-score [17]	composite z-score [18]	composite z-score [19]	composite z-score [20]
COCCOC(=O)N1C(=O)[C@@]2(c3cc(C#Cc4ccc(OC)cc4)ccc31)[C@H](c1ccccc1OCCO)N1[C@H](c3ccccc3)[C@H](c3ccccc3)OC(=O)[C@H]1[C@@H]2C(=O)N1CCCCCCC1	3.55	1.2	0.903	0.573	1.3	1.7	0.961	-0.633 (inactive)	3.39	1.47	1.27	-1.44 (inactive)	0.423 (inactive)	3.91 (inactive)	3.85	1.53 (inactive)	1.71	1.97	0.841	1.17
CC(C)[Si](C#C[Si](C(C)C)(C(C)C)C(C)C)(O[C@H](C)c1cn([C@H](CO)Cc2ccccc2)nn1)C(C)C	-0.311	0.585	-0.116	0.215	0.203	0.183	0.432	-1.06 (inactive)	0.513	-0.111	0.857	-0.653 (inactive)	-0.644 (inactive)	-0.356 (inactive)	1.76	1.51 (inactive)	-0.0961	-0.0066	0.407	-0.133
O=C1N(Cc2ccccc2)Cc2ccccc2[C@@H]2OC(c3ccc(OCCCO)cc3)=N[C@]12CCS(=O)(=O)c1ccccc1	0.184	-0.0546	0.0247	0.379	1.28	1.48	1.32	-3.35 (inactive)	0.297	-0.171	1.57	1.01 (inactive)	1.41 (inactive)	14.9 (active)	2.96	0.0267 (inactive)	0.228	0.49	0.763	0.209
CCOC(=O)C[C@H]1[C@H](OC(=O)Cc2ccc3c(c2)OCO3)[C@@H](NC(=O)CC(C)C)c2cc(OCCCO)ccc2N1C(=O)Cc1ccc(OC)cc1	-0.244	0.0682	-0.114	0.103	-0.0727	-0.308	0.258	-2.61 (inactive)	-0.207	-0.245	0.336	-1.88 (inactive)	-0.843 (inactive)	-0.733 (inactive)	1.09	1.38 (inactive)	-0.134	-0.0273	0.0046	-0.111
CC1=C[C@@]2(CO)C(=O)[C@]3(CO3)[C@@H]1[C@H]1[C@]2(C)C=C(CO)C(=O)[C@]12CO2	-0.457	-0.42	-0.0782	0.345	0.31	0.194	0.677	-1.35 (inactive)	0.614	0.459	0.295	-1.32 (inactive)	-9.27 (active)	-0.946 (inactive)	0.0091	0.179 (inactive)	-0.113	0.177	0.652	-0.276
COc1ccc([Si](C)(C)[C@@H]2[C@@H](CC(=O)N3Cc4ccccc4C[C@H]3CO)O[C@]3(C(=O)N(C)c4ccccc43)[C@H]2C)cc1	0.279	0.56	0.0331	0.686	0.356	0.969	1.22	-4.24 (inactive)	0.714	0.202	1.53	-0.912 (inactive)	0.256 (inactive)	1.86 (inactive)	1.83	-0.0789 (inactive)	0.279	1.84	1.11	-0.0052
C=C(C(=O)CC[C@@H](OC(C)=O)c1ccc(CO)o1)C(C)C	-0.0468	-0.0472	-0.08	0.114	0.17	-0.116	0.0816	0.776 (inactive)	-0.105	0.0749	1.2	-2.4 (inactive)	-0.357 (inactive)	-0.561 (inactive)	0.288	0.331 (inactive)	-0.186	1.28	0.982	-0.15
CC(=O)c1ccc(C(O)C2C=CC3C(=O)N(c4ccccc4)C(=O)C3N2Nc2ccc(C#N)cc2)cc1 (stereo not given)	0.0415	0.233	-0.122	-0.0474	0.833	1.5	0.609	-0.0141 (inactive)	0.766	-0.0645	0.155	-0.623 (inactive)	1.04 (inactive)	2.05 (inactive)	3.76	-0.963 (inactive)	-0.103	-0.442	0.352	0.0753
C[N+](C)(C)CCCCCCNC(=O)[C@H]1C[C@H]2C(=O)N[C@@H](Cc3ccccc3)C(=O)N2[C@H]1c1ccc(O)cc1	0.18	0.375	-0.0853	0.316	0.224	0.736	1.21	2.26 (inactive)	-0.0859	0.0373	1.53	-0.327 (inactive)	0.162 (inactive)	0.0818 (inactive)	2.56	0.441 (inactive)	-0.0769	1.18	0.98	-0.136
O=C1C2C=CC(C(O)c3ccc(Br)cc3)N(Nc3ccccc3F)C2C(=O)N1c1ccccc1 (stereo not given)	-0.436	0.536	0.0181	0.178	0.776	1.11	1.06	-1.55 (inactive)	0.68	-0.0346	0.566	-1.16 (inactive)	-0.435 (inactive)	-1.26 (inactive)	2.97	0.569 (inactive)	-0.103	-0.231	0.626	-0.112
